Screening results as filed in PubChem BioAssay.
NPC1 prom act: activates the NPC1 promoter. Huh7 NPC1 promoter luciferase reporter, 24 h. Potency, µM (titrated, usually from 9.22 µM), for the others: at the highest dose activation, most hits filed as activators. 320,000 tested, 2.4% active. AID 485313; note: % of control where 0% means no effect; nearly all actives have a fitted effect of over 60% in size
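Cells: Huh7 expressing luciferase under the NPC1 promoter, 1500/well. Seeded 2 h, compound added, incubated 24 h at 37 °C. Luciferase reagent, 10 min ambient, then luminescence.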
SMN2 splice enh: enhancers of SMN2 splice variant expression; HEK293 SMN2-luciferase splicing reporter, luminescence, 30-36 h; Potency, µM (doses to about 46.1 µM), for the others: top-dose activity change, positive = activation, actives largely listed as activators; 210,000 tested, 2.8% active; AID 1458; note: % of control where 0% means no effect; nearly all actives have a fitted effect of over 55% in size
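qHTS luciferase splicing reporter: luminescence rises when SMN2 exon 7 is included in transfected HEK293 cells. Compound exposure lasted 30-36 h at 37C, with 4.5 mM final sodium butyrate as control, followed by a ONE-Glo read.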
FLuc counter: inhibits or activates purified firefly luciferase, miR-21 counter-screen; 360,000 tested, 6.9% active; Potency, µM (top dose mostly 57.5 µM), without a hit: at the highest dose activity change, negative = inhibition, hits mostly inhibitors; purified FLuc, Km substrates, luminescence inhibition; P08659;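 note: plate controls were vehicle for no effect and reference inhibitor for full effect; nearly all actives have a fitted effect of over 55% in size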
Target sequence (P08659 whole entry, looked up): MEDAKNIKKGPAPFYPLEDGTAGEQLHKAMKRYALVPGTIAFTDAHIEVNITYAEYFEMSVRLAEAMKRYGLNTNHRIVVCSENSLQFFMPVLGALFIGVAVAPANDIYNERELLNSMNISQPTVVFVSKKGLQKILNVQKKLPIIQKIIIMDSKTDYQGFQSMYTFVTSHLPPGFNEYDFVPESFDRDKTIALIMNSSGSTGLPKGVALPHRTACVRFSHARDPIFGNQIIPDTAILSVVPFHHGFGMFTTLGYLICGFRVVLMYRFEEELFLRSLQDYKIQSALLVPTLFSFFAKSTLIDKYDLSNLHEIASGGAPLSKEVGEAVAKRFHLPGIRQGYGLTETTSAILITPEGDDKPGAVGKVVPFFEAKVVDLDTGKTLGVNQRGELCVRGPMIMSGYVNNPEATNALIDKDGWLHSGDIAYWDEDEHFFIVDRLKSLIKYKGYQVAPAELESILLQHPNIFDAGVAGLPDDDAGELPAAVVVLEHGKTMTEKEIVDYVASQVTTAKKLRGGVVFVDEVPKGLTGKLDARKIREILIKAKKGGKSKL
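Purified P. pyralis luciferase (10nM final) with 10uM D-luciferin and 10uM ATP (Km levels) in 50mM Tris acetate pH 7.5, 10mM Mg acetate, 0.01% Tween-20, 0.05% BSA; qHTS 6-point titration, ~60 µM downward; luminescence read.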
ELG1 DNA repair: ELG1-dependent DNA repair inhibition; HEK293T ELG1-luciferase reporter, luminescence, 16 h; DNA damage induced by 5-fluorouridine; 330,000 tested, 2.3% active; Potency, µM (titrated, usually from 46.1 µM), for the others: at the highest dose activity change, negative = inhibition, most hits filed as inhibitors; note: % is set by controls: 0 for no effect and ±100 for the full control effect; nearly all actives have a fitted effect of over 55% in size
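Reporter activity after DNA damage by 5-fluorouridine is monitored. Compound-treated cells incubate 16 hr at 37 °C, then ONE-Glo is added for 30 min before luminescence reading.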
Rab9 promoter act: activators of Rab9 promoter. Huh7 Rab9 promoter-luciferase reporter, luminescence, 24 h. Potency, µM (doses to about 9.22 µM), without a hit: at the highest dose activation, negative = inhibition, most hits filed as activators. 320,000 tested, 2.8% active; note: % of control where 0% means no effect; nearly all actives have a fitted effect of over 60% in size
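Luciferase signal after 10 min detection reagent at ambient indicates Rab9 promoter upregulation; stably transfected Huh7 cells were treated 24 h with compound in DMSO at 37 °C, 5% CO2.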
ELG1 genotoxic: induces genotoxicity in HEK293T cells with luciferase-tagged ELG1; HEK293T ELG1-luciferase reporter, luminescence, 16 h; Potency, µM (series often up to 46 µM), without a hit: top-dose activity change, positive = activation, most hits filed as activators; 330,000 tested, 1.3% active; AID 504466; note: % of control where 0% means no effect; nearly all actives have a fitted effect of over 60% in size
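Screening used a luciferase reporter fused to human ELG1 in HEK293T cells. Luminescence was read on a CCD plate imager after 16 hr exposure and 30 min ONE-Glo incubation.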
Numbers without * were called inactive; ? = inconclusive; . = no result given; [ ] = dose if it differs, or a comment. Sampled rows, rich in hits. Any-hit rate of the full collection: about 9.2%. Calls come from the whole dose curve; as a rule, active = well fitted curve in the direction sought with a large enough effect; inconclusive = small, poorly fitted or top-dose-only effect, or another doubt; inactive = no such curve, though single readings can be large; an effect the other way counts as inactive or inconclusive. Potency is the fitted concentration of half-maximal effect.

SMILES	NPC1 prom act	SMN2 splice enh	FLuc counter	ELG1 DNA repair	Rab9 promoter act	ELG1 genotoxic
CNC(=O)c1c(NC(=O)c2nc3ccccc3s2)sc2c1CCC2	?	13µM*	5.4µM*	?	2µM*	4.6µM*
O=C(N/N=C/c1c[nH]c2ccccc12)c1cc(-c2ccc(-c3ccccc3)cc2)n[nH]1	30%	24%	1.3µM*	?	?	13%
CCc1nnc(NS(=O)(=O)c2ccc(N/C=C\C(=O)c3ccc(C)cc3)cc2)s1	0%	23%	19µM*	?	-7%	8%
Cc1cc(C(=O)N2CCCC(C(=O)c3cccc(C(F)(F)F)c3)C2)nc(C)n1 (stereo not given)	-5%	-20%	4%	6%	-2%	0%
Cc1ccc(-n2nc3c(c2NC(=O)CC(C)C)CS(=O)C3)cc1 (stereo not given)	-4%	.	1%	0%	-5%	4%
COCCNc1nc(-c2ccccc2CN(C)C)nc2ccccc12	.	-20%	.	.	.	.
CC(C)(C)CC(=O)Nc1ccc(-c2cn3cccnc3n2)cc1	2.8µM*	.	9.5µM*	?	?	?
CC(=O)N1CCc2cc(S(=O)(=O)C(C)CC(=O)Nc3ccc(Br)c(C)c3)ccc21 (stereo not given)	.	.	3%	.	.	.
CC(C)(C)OC(=O)CNC(=O)c1nc[nH]c1C(=O)NCc1ccc(CNC(=O)OC(C)(C)C)cc1	1%	.	-1%	?	0%	-10%
CCS(=O)(=O)C1=NSC2=NC(=O)/C(=C\c3ccc(OC(=O)c4ccco4)c(OC)c3)C(=N)N21	-5%	.	21µM*	3%	2%	3%
O=C(Nc1ccc(N2CCCCC2)cc1)c1cccnc1Cl	22%	-6%	?	?	?	21µM*
COc1ccc(NC(=O)COC(=O)c2ccc(OC)c(S(=O)(=O)N3CCCC3)c2)cc1OC	1%	.	3%	?	-3%	0%
Brc1ccc(-c2ncc(-c3ccccc3)cn2)cc1	0.5µM*	7.9µM*	0.43µM*	?	0.71µM*	0.82µM*
CC(=O)c1cccc(Nc2nc(-c3sc(N)nc3C)cs2)c1	15%	.	17µM*	8.2µM*	22%	12%
Cc1ccc(C)c(-n2c(C)cc(/C=N/NC(=O)c3c(C)nc4cc(C)ccn34)c2C)c1	-1%	-4%	-20%	18µM*	-3%	-2%
COc1ccc(S[C@@H](CCN2CC[C@H](NC(=O)OCc3ccccc3)CCC2=O)c2ccccc2)cc1	.	.	.	18µM*	.	-4%
CCN(CC)CCNC(=O)c1ccc2c(c1NCCO)C(=O)c1ccccc1C2=O	-3%	.	?	13µM*	-11%	-4%
Cn1c(=O)[nH]c(=O)c2c1nc(NCc1ccco1)n2Cc1ccccc1Cl	-2%	.	-2%	5%	-3%	8%
COc1ccc(-c2cc(C(=O)N(C)Cc3cccc(OC)c3OC)c3ccccc3n2)cc1OC	-3%	.	-23%	13µM*	-2%	-18%
CCCc1nnc(NC(=O)c2cc3ccccc3oc2=O)s1	8%	12%	0%[2.3 µM]	?	2%	6%
Cc1nc2ccccn2c1C(=O)N/N=C/c1ccc(CNC(=O)C(=O)Nc2ccccc2)o1	-5%	?	19µM*	-5%	2%	3%
O=C(N/N=C/c1ccccc1)c1ccc(OCc2ccccc2)cc1	1%	-23%	-2%	9%	15%	?
Cc1ccc(CN=C(N)Nc2nc(C)cc(C)n2)cc1	-31%	-37%	1%	?	-31%	-10%
CC(=O)c1cccc(Nc2nc(-c3sc(C)nc3C)cs2)c1	4%	.	?	16µM*	-1%	2%
Oc1[nH]c2ccccc2c1C=Nc1ccc2c(c1)OCO2	2µM*	0.89µM*	7.6µM*	?	1.8µM*	?
SMILES	NPC1 prom act	SMN2 splice enh	FLuc counter	ELG1 DNA repair	Rab9 promoter act	ELG1 genotoxic
O=C1NC[C@@H](c2ccccc2)OC(=O)[C@@H](Cc2ccc(F)cc2)CC/C=C/C[C@H]1CC(=O)N(CCO)Cc1ccccc1	.	.	.	13µM*	.	-5%
Cc1ccc2[nH]c(=O)c3cc(C(=O)N(C)c4ccc(Br)cc4)sc3c2c1	.	12%	1%	.	.	.
CCc1ccc(C(=O)COC(=O)c2cncc(Br)c2)cc1	-4%	-19%	15µM*	?	-7%	-5%
O=[N+]([O-])c1cccc(CSc2nnc3ccccn23)c1	-4%	2%	6%	-10%	1%	4%
CCOC(=O)c1ccc(OCCOc2ccccc2C)cc1	6%	.	?	?	1%	5%
Nc1ccccc1C(=O)CC(N)C(=O)O (stereo not given)	.	-1%	.	.	.	.
CCc1ccc(C(=O)N/N=C/c2ccncc2)s1	18%	.	12µM*	?	?	?
CN(C)c1ccc(N=Nc2ccccc2C(=O)OCC(=O)Nc2ccccc2C(F)(F)F)cc1	-1%	26%	9.5µM*	17%	24%	7%
CC1CCC(NC(=O)Cn2cc3c(n2)CCCC3)CC1 (stereo not given)	?	26%	?	?	?	7.3µM*
Cc1cccc(NC(=O)CN2C(=O)C(c3ccccc3)=NC23CCC(C)CC3)c1 (stereo not given)	.	-9%	3%	.	.	.
O=C(Nc1cccc(S(=O)(=O)N2CCCCC2)c1)c1ccc(Cl)nc1	.	.	.	21µM*	.	-6%
COc1ccc2c(c1)CCc1c(C(=O)Nc3ccc(OC)cc3OC)noc1-2	.	8%	-6%	.	.	.
O=C1/C(=C\c2ccc(O)c(O)c2)C(c2ccccc2)=NN1c1ccccc1	-12%	-2%	19µM*	-5%	-13%	8%
CCOc1ccc(-c2cc(CCCC(=O)NCCc3ccc(SC)cc3)no2)cc1	.	12%	12µM*	.	.	.
O=C(Oc1ccccc1)C1O[C@@H]1c1ccccc1 (stereo not given in full)	.	-4%	.	.	.	.
CC(=O)Nc1cc2ccccc2oc1=O	0%	-6%	4%	13%	-11%	-6%
O=C(C[C@H]1C/C=C/CC[C@H](Cc2ccc(F)cc2)C(=O)O[C@H](c2ccccc2)CNC1=O)NCCO	.	.	.	-7%	.	4%
CC(=O)O[C@H]1Cc2ccccc2N(C(N)=O)c2ccccc21	0%[46.1 µM]	.	.	.	-7%[46.1 µM]	.
NC(=O)c1cc2cc(Cl)ccc2oc1=Nc1cccc(C(F)(F)F)c1	0%	6%	-3%	9%	1%	4%
O=C(N/N=C/c1ccc(-c2ccccc2C(=O)O)o1)c1cccs1	15%	6%	13µM*	?	3%	4%
Cn1c2ccccc2c2cc(/C=N/NC(=O)c3ccc(N)cc3)ccc21	-2%	.	11µM*	?	12%	-14%
